The values that follow come from the supplement of paper PMC10338343.

± gives the standard deviation.

In the assay the test system is MILI (PIWIL2) piRISC loaded with L1MC piRNA (26 nt). In words: pre-steady-state target cleavage rate (min^-1); guide: L1MC piRNA 5'p-UAACUAAAUACUAUGCAAGCUGUAGG; MIWI and MILI are mouse PIWI proteins and EfPiwi is from a freshwater sponge; tags in brackets are library labels; higher = faster piRNA-guided slicing of the target. The conditions noted are these: auxiliary factor: 500 nM mouse GTSF1. An outline of the steps:
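Active affinity-purified piRISC (1 nM) loaded with one synthetic guide was mixed with a transcribed, DNA-blocked target RNA library (0.1 nM), with or without 500 nM GTSF1 partner protein, in HEPES–potassium acetate buffer at 33 °C for 0–8 or 0–960 min. Uncleaved targets were sequenced, normalised to depth and to weakly complementary targets, and pooled across three trials, with k3 capped at 0.0001 min^-1. The pre-steady-state cleavage rate was determined with a burst-and-steady-state fit.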
On to UCCUGGAUGAGCUUGCAUAGAAAUUAGUUA, for which the “pre-steady-state target cleavage rate” value came to 0.0228 ± 0.0075. To UCCUGGAUGAGCUUGCAUAGUAUAAUGUAA belongs 0.00667 ± 0.0048. In the case of UCCUGGAUGUCGUUGCCAUAGUAUUUAGUUA it was 0.00586 ± 0.0034; in that of UCCUGCUACACGAUGCAUAGUAUUUAGAAA, 0.183 ± 0.042.

For the sequence UCCUGCUACACCUUGCAUAGUAUUUACUUA, the “pre-steady-state target cleavage rate” value came out at 0.102 ± 0.034. Regarding UCCUGGAUGAGCUUGCAUACUAUUUACUUA, the “pre-steady-state target cleavage rate” value worked out at 0.00478 ± 0.0043. As for UCCUGGAUCAGCUUGCAUACUAUUUAGAUA, the “pre-steady-state target cleavage rate” value was 0.0139 ± 0.0058. Consider UCCUGGUAGUCCUUGCAUAGUAUUUAGAAA, for which the “pre-steady-state target cleavage rate” value amounted to 0.0521 ± 0.017.

In the case of UCCUGGUACAGCUUCGAUAGUAUUUAGAAA, the “pre-steady-state target cleavage rate” value was found to be 0.0453 ± 0.014. Consider UCCUGCUACAGCUUGCAUGAGUAUUUAGUUA, for which the “pre-steady-state target cleavage rate” value was determined as 0.0058 ± 0.0041. As for UCCUGGAUGUCCUUGCAUAGUAUGUAGUUA, the “pre-steady-state target cleavage rate” value was found to be 0.107 ± 0.022. In the case of UCCUGGAACAGCUUGCAUAGUAUUUAGAUUA it was 0.0966 ± 0.023; in that of UCCUGGAUGUCCUUGCAUAGUAUAUACUUA, 0.00862 ± 0.0049. In the case of UCCUGGUACUGCUUGCAUAGUAUUUAGUAA, the “pre-steady-state target cleavage rate” value was determined as 0.0986 ± 0.018. In the case of UCCUGGAUGUCGAAGCAUAGUAUUCUAGUUA, the “pre-steady-state target cleavage rate” value was found to be 0.0193 ± 0.0065.

UCCUGGAUGUCCUUGCUUAGUAUUUAGUAA: the “pre-steady-state target cleavage rate” value is 0.0426 ± 0.013. UCCUGGAUGUGCUAGCAUAGUAUUUAGAUA: the “pre-steady-state target cleavage rate” value is 0.0954 ± 0.023.

As for UCCUGGAUGUCGAAGCAUAGUAUUUAUGUUA, the “pre-steady-state target cleavage rate” value is 0.022 ± 0.0065.

In the case of UCCUGGAUCUCGUUGCAUAGUAUUUACAAA, the “pre-steady-state target cleavage rate” value is 0.0638 ± 0.014. With UCCUGGAUGUCCAUGCAUAGUAUUUAGUAA, the “pre-steady-state target cleavage rate” value came to 0.0373 ± 0.011. As to UCCUGGAUGUCCUUGCAUAGUAUUUACAAA, the “pre-steady-state target cleavage rate” value came to 0.0869 ± 0.025.

On to UCCUGGAUGUCCUAGCAAAGUAUUUAGUUA, for which the “pre-steady-state target cleavage rate” value worked out at 0.00585 ± 0.0032. In the case of UCCUGGAUGUGCUUGCAUUGUAUUUAGAAA it was 0.0114 ± 0.0047; in that of UCCUGGAUGUCCUUGCAUAAUAUUUAGUUA, 0.0892 ± 0.015; in that of UCCUGCUACAGCUUGCUUAGUAUUUACAAA, 0.0114 ± 0.0054. In the case of UCCUGGAACUGCUUGCAUAGAAUUUAGUUA, the “pre-steady-state target cleavage rate” value is 0.0556 ± 0.013. To UCCUGGAUCAGCUUGCAUAGUAUUAUCUAA belongs 0.0859 ± 0.021.

As to UCCUGGAUCACCUUGCAUAGUAUUUACAAA, the “pre-steady-state target cleavage rate” value was found to be 0.131 ± 0.031. UCCUGGAUGUCCUUGCAAAGUAUUUACUUA: the “pre-steady-state target cleavage rate” value came out at 0.0234 ± 0.0076. In the case of UCCUGGAUGAGCUUGCAUAGUAUUUUCAAA it was 0.00959 ± 0.0061; in that of UCCUCCUACAGCUUGCAUAGAUAUUAGUAA, 0.015 ± 0.007. In the case of UCCUGCUACAGCUUGCAUAGUUUUUUGUUA it was 0.112 ± 0.028; in that of UCCUGGAUGACCUUGCAUAGUAUUUACAAA, 0.114 ± 0.033. Regarding UCCUGCUACAGCUUGCAUAGAUUUUAGUUA, the “pre-steady-state target cleavage rate” value stood at 0.0475 ± 0.0083.
